# Laboratory results from the supplement of paper PMC10849652.
# The full data set covers some 8,800 targets. This sample favours those with a hit. About 0.5% of all pairs of compound and target were hits. A number with no mark means an inactive call.
# What was measured:
# Experiment in all cases: log2 fold change, soluble protein after heating vs DMSO (PISA); higher = thermal stabilisation; K562 lysate, 10 uM; active = over 0.2 and 3.5 SD of the protein, either way, in both replicates (recomputed)
# vemurafenib = compound: CCCS(=O)(=O)Nc1ccc(F)c(C(=O)c2c[nH]c3ncc(-c4ccc(Cl)cc4)cc23)c1F [vemurafenib]
# In short: (§1)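 Soluble protein was defined as the supernatant remaining after 21,000xg for 90 min, following pooling of heated aliquots and adjustment to 0.5% NP-40 at 4°C. Before that, crude K562 extract at 1 mg/mL protein in PBS pH 7.4 with 1 mM MgCl2 was treated with 10 μM compound for 30 min and heated for 3 min across 48°C-58°C. Quantification used TMTpro 16plex LC-MS/MS with channel sums equalised, and values are log-two fold changes in thermal stability relative to solvent controls from duplicates.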
# [1] = compound: CCCS(=O)(=O)Nc1ccc(F)c(C(=O)c2c[nH]c3ncc(Cl)cc23)c1F
# In short: as §1
# barasertib = compound: CCN(CCCOc1ccc2c(Nc3cc(CC(=O)Nc4cccc(F)c4)[nH]n3)ncnc2c1)CCOP(=O)(O)O [barasertib]
# In short: as §1
# [2] = compound: CC[C@@H]1C(=O)N(C)c2cnc(Nc3ccc(C(=O)NC4CCN(C)CC4)cc3OC)nc2N1C1CCCC1
# In short: as §1
# volasertib = compound: CC[C@@H]1C(=O)N(C)c2cnc(Nc3ccc(C(=O)N[C@H]4CC[C@H](N5CCN(CC6CC6)CC5)CC4)cc3OC)nc2N1C(C)C [volasertib]
# In short: as §1
# [3] = compound: CCn1c(C(=O)N(C2CC2)C2CC2)cc2c3c(ncn3C)c(Nc3cc(C)n(C)n3)nc21
# In short: as §1
# [4] = compound: CCn1cc(-c2ccnc3[nH]c(-c4cccc(CN(C)C)c4)cc23)c(-c2ccc(NC(=O)N(C)C)cc2)n1
# In short: as §1
# [5] = compound: CN1CCC(CNc2ccc3ncc(-c4cccc(OC(F)(F)F)c4)n3n2)CC1
# In short: as §1
# saracatinib = compound: CN1CCN(CCOc2cc(OC3CCOCC3)c3c(Nc4c(Cl)ccc5c4OCO5)ncnc3c2)CC1 [saracatinib]
# In short: as §1
# sotrastaurin = compound: CN1CCN(c2nc(C3=C(c4c[nH]c5ccccc45)C(=O)NC3=O)c3ccccc3n2)CC1 [sotrastaurin]
# In short: as §1
# alvocidib = compound: CN1CC[C@H](c2c(O)cc(O)c3c(=O)cc(-c4ccccc4Cl)oc23)[C@H](O)C1 [alvocidib]
# In short: as §1
# Tubastatin A = compound: CN1CCc2c(c3ccccc3n2Cc2ccc(C(=O)NO)cc2)C1 [Tubastatin A]
# In short: as §1
# [6] = compound: CNC(=O)C1=CC=CC=C1NC2=NC(=NC=C2Cl)NC3=C(C=C(C=C3)N4CCOCC4)OC
# In short: as §1
# defactinib = compound: CNC(=O)c1ccc(Nc2ncc(C(F)(F)F)c(NCc3nccnc3N(C)S(C)(=O)=O)n2)cc1 [defactinib]
# In short: as §1
# [7] = compound: CNc1nc(-c2ccc3c(N)n[nH]c3c2)cc(N2C[C@@H](C(=O)NC3CCCCC3)CC[C@H]2C)n1
# In short: as §1
# encorafenib = compound: COC(=O)N[C@@H](C)CNc1nccc(-c2cn(C(C)C)nc2-c2cc(Cl)cc(NS(C)(=O)=O)c2F)n1 [encorafenib]
# In short: as §1
# [8] = compound: COC(=O)[C@H](CCSC)NC(=O)C1=C(C=C(C=C1)NC[C@H](CS)N)C2=CC=CC=C2
# In short: as §1
# alisertib = compound: COc1cc(Nc2ncc3c(n2)-c2ccc(Cl)cc2C(c2c(F)cccc2OC)=NC3)ccc1C(=O)O [alisertib]
# In short: as §1
# [9] = compound: COc1cc2nc(-c3cc(F)ccc3O)nc(N[C@@H]3CNC[C@H]3C(C)(C)O)c2cc1OC
# In short: as §1
# gefitinib = compound: COc1cc2ncnc(Nc3ccc(F)c(Cl)c3)c2cc1OCCCN1CCOCC1 [gefitinib]
# In short: as §1
# Chain of UniProt Q16836 (Q16836 whole entry, looked up): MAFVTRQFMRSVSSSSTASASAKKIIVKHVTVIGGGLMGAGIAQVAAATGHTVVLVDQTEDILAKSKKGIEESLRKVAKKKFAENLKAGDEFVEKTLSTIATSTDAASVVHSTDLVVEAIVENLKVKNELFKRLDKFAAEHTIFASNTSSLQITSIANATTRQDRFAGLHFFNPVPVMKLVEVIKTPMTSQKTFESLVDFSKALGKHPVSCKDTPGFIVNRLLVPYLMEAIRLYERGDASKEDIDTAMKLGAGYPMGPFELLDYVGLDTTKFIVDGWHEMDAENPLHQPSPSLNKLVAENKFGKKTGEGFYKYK
# Chain of UniProt Q7Z4Q2 (Q7Z4Q2 whole entry, looked up): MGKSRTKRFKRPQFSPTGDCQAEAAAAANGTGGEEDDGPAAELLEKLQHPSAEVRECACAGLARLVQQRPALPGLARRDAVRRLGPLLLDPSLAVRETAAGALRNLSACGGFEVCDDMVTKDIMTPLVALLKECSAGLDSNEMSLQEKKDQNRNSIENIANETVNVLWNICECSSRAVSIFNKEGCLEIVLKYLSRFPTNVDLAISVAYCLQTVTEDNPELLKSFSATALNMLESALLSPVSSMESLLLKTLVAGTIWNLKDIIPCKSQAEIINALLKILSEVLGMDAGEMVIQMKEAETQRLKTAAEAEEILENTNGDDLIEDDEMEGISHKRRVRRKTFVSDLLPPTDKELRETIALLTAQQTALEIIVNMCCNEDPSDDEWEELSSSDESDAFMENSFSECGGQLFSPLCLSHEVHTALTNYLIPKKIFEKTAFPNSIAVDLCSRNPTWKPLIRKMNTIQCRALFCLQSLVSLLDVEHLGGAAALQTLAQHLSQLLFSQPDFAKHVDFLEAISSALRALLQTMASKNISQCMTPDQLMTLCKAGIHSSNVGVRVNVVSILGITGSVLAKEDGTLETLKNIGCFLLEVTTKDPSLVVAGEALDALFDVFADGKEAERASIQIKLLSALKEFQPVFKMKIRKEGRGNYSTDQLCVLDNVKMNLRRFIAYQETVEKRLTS
# Chain of UniProt Q8NC54 (Q8NC54 whole entry, looked up): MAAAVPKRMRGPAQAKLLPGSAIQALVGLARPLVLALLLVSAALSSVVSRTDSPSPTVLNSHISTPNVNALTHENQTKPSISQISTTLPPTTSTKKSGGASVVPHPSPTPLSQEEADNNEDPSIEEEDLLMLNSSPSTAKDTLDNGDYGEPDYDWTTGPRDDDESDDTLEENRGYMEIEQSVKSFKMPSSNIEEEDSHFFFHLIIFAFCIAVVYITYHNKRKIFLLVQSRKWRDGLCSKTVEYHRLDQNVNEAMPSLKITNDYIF
# Chain of UniProt Q6NT76 (Q6NT76 whole entry, looked up): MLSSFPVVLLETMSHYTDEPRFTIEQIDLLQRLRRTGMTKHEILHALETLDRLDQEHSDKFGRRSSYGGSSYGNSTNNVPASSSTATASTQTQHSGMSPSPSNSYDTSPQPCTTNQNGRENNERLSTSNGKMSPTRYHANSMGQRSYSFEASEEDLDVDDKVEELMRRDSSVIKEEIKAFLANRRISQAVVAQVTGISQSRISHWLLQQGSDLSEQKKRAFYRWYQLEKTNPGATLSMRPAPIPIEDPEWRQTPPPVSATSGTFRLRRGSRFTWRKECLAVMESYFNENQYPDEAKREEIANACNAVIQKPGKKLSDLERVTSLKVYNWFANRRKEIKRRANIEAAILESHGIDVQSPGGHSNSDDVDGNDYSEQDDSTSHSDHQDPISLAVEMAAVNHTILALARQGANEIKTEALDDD
# Chain of UniProt Q14103 (Q14103 whole entry, looked up): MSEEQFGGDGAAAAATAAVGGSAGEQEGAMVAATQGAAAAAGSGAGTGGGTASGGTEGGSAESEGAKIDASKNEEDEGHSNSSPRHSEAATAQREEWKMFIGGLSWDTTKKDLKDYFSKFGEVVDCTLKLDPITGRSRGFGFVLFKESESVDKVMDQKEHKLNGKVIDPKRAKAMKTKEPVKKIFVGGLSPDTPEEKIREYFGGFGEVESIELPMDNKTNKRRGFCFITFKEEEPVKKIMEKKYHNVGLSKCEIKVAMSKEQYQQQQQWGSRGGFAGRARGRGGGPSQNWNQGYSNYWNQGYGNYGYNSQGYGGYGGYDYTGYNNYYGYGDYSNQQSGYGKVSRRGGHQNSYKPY
# Chain of UniProt Q9P2X3 (Q9P2X3 whole entry, looked up): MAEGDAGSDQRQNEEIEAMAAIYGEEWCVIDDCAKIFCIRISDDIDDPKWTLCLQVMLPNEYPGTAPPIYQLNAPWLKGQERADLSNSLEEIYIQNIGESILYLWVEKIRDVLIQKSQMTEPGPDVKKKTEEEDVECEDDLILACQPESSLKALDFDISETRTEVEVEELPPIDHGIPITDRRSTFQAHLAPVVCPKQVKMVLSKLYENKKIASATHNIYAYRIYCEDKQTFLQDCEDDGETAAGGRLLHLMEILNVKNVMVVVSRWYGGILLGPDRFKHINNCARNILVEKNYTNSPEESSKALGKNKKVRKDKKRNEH
# Chain of UniProt Q6P9B9 (Q6P9B9 whole entry, looked up): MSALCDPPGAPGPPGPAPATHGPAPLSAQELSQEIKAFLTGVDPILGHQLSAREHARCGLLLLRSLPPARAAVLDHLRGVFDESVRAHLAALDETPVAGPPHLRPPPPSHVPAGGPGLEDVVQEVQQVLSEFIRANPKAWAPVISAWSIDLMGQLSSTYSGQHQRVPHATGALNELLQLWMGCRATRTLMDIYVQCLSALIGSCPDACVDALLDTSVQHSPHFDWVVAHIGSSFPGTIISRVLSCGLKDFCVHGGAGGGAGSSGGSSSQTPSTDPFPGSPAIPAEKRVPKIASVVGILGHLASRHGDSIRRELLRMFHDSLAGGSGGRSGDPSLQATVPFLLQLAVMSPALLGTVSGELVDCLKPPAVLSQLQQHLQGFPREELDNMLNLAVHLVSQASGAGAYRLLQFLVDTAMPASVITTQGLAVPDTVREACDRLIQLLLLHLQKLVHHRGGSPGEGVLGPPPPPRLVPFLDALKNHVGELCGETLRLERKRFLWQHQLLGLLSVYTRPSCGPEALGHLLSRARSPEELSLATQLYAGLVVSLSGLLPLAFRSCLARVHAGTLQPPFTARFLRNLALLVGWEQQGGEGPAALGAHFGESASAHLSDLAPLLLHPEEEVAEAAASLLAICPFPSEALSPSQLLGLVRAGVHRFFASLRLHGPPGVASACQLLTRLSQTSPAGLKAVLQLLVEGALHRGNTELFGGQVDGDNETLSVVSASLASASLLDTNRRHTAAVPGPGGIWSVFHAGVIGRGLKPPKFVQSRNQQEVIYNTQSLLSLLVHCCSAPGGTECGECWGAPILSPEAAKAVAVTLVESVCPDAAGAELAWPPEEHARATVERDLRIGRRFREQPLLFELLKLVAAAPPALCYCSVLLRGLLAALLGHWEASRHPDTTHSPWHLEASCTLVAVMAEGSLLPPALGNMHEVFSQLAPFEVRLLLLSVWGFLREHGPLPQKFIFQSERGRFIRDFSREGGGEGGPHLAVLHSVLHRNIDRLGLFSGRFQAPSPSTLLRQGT
# Chain of UniProt Q5T447 (Q5T447 whole entry, looked up): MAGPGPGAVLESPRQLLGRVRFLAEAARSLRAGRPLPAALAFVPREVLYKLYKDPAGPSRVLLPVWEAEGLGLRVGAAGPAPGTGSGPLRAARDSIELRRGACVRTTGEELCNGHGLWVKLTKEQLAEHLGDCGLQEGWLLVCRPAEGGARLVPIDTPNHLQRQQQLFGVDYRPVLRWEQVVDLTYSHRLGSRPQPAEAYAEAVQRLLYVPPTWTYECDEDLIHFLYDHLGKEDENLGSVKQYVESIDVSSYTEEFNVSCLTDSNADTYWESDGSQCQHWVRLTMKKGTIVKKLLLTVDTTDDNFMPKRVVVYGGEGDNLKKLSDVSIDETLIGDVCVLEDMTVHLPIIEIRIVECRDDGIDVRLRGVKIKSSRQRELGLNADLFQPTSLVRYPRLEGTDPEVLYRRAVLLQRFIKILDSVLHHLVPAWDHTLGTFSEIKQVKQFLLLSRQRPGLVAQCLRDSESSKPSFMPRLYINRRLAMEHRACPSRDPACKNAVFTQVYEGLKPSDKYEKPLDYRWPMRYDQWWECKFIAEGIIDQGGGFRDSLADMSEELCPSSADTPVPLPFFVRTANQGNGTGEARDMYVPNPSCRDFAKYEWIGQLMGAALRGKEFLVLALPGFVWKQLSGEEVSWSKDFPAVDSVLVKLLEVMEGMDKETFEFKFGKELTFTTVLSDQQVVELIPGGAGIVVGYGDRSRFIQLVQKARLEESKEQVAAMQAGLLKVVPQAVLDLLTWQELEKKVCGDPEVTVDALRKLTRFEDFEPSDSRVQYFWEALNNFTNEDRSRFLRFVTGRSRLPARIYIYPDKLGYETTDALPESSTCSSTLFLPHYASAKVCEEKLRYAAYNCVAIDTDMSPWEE
# Chain of UniProt P51617 (P51617 whole entry, looked up): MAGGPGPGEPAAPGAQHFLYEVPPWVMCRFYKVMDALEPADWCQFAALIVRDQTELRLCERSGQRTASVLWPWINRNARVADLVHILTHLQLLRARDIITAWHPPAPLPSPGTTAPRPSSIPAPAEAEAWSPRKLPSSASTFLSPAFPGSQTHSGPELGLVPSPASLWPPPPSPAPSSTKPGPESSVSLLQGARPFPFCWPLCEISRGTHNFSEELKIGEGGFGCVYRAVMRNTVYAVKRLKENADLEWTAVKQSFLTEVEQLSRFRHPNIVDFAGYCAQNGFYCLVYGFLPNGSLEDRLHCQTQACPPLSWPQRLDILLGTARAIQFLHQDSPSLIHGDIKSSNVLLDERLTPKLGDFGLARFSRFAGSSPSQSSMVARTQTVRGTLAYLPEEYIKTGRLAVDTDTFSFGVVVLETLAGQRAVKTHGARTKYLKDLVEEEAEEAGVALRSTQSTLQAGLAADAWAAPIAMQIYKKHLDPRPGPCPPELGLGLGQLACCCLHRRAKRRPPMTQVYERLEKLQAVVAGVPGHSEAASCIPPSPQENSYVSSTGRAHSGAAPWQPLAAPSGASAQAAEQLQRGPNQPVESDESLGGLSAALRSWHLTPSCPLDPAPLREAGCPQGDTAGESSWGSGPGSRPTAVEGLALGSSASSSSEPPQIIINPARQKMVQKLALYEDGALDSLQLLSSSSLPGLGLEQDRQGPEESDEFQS
Target,log2 fold change (vemurafenib),log2 fold change [1],log2 fold change (barasertib),log2 fold change [2],log2 fold change (volasertib),log2 fold change [3],log2 fold change [4],log2 fold change [5],log2 fold change (saracatinib),log2 fold change (sotrastaurin),log2 fold change (alvocidib),log2 fold change (Tubastatin A),log2 fold change [6],log2 fold change (defactinib),log2 fold change [7],log2 fold change (encorafenib),log2 fold change [8],log2 fold change (alisertib),log2 fold change [9],log2 fold change (gefitinib)
KHDRBS1 (UniProt Q07666),-0.025,0.004,0.034,-0.024,-0.024,-0.002,0.083,-0.048,-0.004,-0.008,0.039,-0.045,0.017,-0.006,0.007,0.019,-0.139,-0.025,0.011,-0.01
IMPACT (UniProt Q9P2X3),0.158,-0.117,-0.014,-0.095,0.053,0.133,0.003,-0.122,0.001,0.058,0.002,-0.04,-0.006,0.013,-0.05,0.063,-0.083,-0.024,-0.044,0.167
HNRNPD isoform 3 (UniProt Q14103),0.024,-0.028,-0.033,0.128,0.014,0.077,-0.077,-0.023,0.048,-0.066,0.017,0.008,0.004,0.117,0.146,0.036,0.016,0.024,0.001,0.113
HMBOX1 isoform 5 (UniProt Q6NT76),0.028,-0.086,-0.001,0.122,-0.059,-0.038,-0.043,-0.071,-0.003,-0.013,-0.078,-0.003,-0.005,0.012,0.066,-0.037,-0.016,-0.156,0.02,-0.091
GTF3C3 (UniProt Q9Y5Q9),0.062,0.06,0.01,-0.088,-0.014,0.003,-0.158,0.005,0.049,-0.013,-0.018,-0.147,0.043,-0.007,0.04,-0.001,0.065,-0.006,0.02,-0.006
KDM6A (UniProt O15550),-0.045,0.006,0.017,0.035,-0.036,-0.017,0.089,0.067,0.029,-0.01,-0.057,-0.057,0.041,-0.048,0.006,0.054,0.018,-0.025,-0.005,-0.011
HADH isoform 2 (UniProt Q16836),-0.032,-0.022,-0.049,0.002,0.004,0.009,0.066,-0.054,-0.096,0.004,0.048,0.003,-0.024,0.061,0.09,-0.048,0.03,0.021,-0.002,0.042
INTS5 (UniProt Q6P9B9),0.052,-0.167,0.044,0.042,0.223,0.023,0.029,-0.072,0.069,-0.092,0.038,-0.055,0.027,0.017,-0.047,0.02,-0.259,0.028,0.013,0.045
HECTD3 (UniProt Q5T447),-0.046,0.007,-0.039,-0.022,-0.024,0.018,-0.004,-0.027,0.032,0.027,0.007,-0.047,0.02,0.045,-0.023,0.02,0.11,-0.015,0.002,0.014
IRAK1 (UniProt P51617),0.086,-0.033,-0.01,-0.089,-0.134,0.041,-0.135,0.043,-0.016,-0.029,-0.104,-0.038,0.314,0.086,0.121,0.812 (active),0.062,-0.01,0.096,0.022
KCT2 (UniProt Q8NC54),0.046,0.023,0.127,0.054,-0.001,-0.038,-0.374 (active),0.153,0.089,0.038,-0.137,0.029,-0.001,-0.012,0.013,0.031,-0.035,0.077,0,-0.037
HEATR3 (UniProt Q7Z4Q2),0.025,0.026,0.026,-0.048,-0.028,0.032,-0.064,-0.089,-0.019,0.026,0.007,-0.129,0.02,0.012,0,0.014,0.116,0.018,-0.046,0.003
